JMJD2A Tudor inh – blocks the human JMJD2A Tudor domain; O75164; AlphaScreen JMJD2A-Tudor / H3K4me3 peptide binding; Potency, µM (top dose mostly 114 µM), without a hit: top-dose activity change, negative = inhibition, most hits filed as inhibitors; 390,000 tested, 4.4% active; AID 504339; also: % is scaled to controls: 0 for no effect and ±100 for the full control effect; nearly all actives have a fitted effect of over 50% in size
HP1b binding inh – inhibitors of HP1-beta chromodomain binding to methylated histone tails; P83916; AID 540317; 390,000 tested, 0.56% active; AlphaScreen HP1-beta / biotin-H3K9me3 peptide binding; Potency, µM (highest dose often 114 µM), for inactives: top-dose activity change, negative = inhibition, most hits filed as inhibitors; also: nearly all actives have a fitted effect of over 70% in size
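Compound inhibition of the preformed complex between 50 nM HP1-beta and 50 nM biotinylated H3K9me3 peptide was read by AlphaScreen. Buffer was PBS pH 7.4 with 0.01% Tween-20. Incubations ran 30 min at room temperature, with 10 ug/mL donor/acceptor beads.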
G9a block – inhibitors of human histone lysine methyltransferase G9a; Q96KQ7; G9a H3K9 monomethylation, AlphaScreen, 2 h; Potency, µM (doses to about 102 µM), for the others: at the highest dose activity, negative = inhibition, actives largely listed as inhibitors; 350,000 tested, 8.8% active; also: % is scaled to controls: 0 for no effect and ±100 for the full control effect; nearly all actives have a fitted effect of over 75% in size
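Using a bead-based AlphaScreen, monomethylated H3K9 product from 2 h room-temperature reactions (G9a 20 nM, peptide 500 nM, SAM 20 uM) was detected with 0.5 ug/mL rabbit anti-H3K9me1 antibody.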
BAZ2B block – BAZ2B (human) inhibition; Q9UIF8; AlphaScreen BAZ2B-H3K14Ac peptide displacement; Potency, µM (series often up to 114 µM), inactives show top-dose activity change, negative = inhibition, most hits filed as inhibitors; 360,000 tested, 4.4% active; AID 504333; also: % is scaled to controls: 0 for no effect and ±100 for the full control effect; nearly all actives have a fitted effect of over 60% in size
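AlphaScreen displacement of biotin-H3(5-23)K14Ac peptide (50 nM final) from BAZ2B (50 nM final) in PBS pH 7.4, 0.01% Tween-20; complex preformed 30 min RT, then compounds (top 110 uM) 30 min RT, beads 20 min dark.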
GLS inhibitor – blocks human kidney-isoform glutaminase activity | GLS enzymatic activity, qHTS titration | Potency, µM (doses to about 45.5 µM), for the others: at the top dose activity change, negative = inhibition, actives largely listed as inhibitors | 410,000 tested, 0.21% active; also: % is scaled to controls: 0 for no effect and ±100 for the full control effect
Target sequence (O94925 whole entry, looked up, canonical isoform): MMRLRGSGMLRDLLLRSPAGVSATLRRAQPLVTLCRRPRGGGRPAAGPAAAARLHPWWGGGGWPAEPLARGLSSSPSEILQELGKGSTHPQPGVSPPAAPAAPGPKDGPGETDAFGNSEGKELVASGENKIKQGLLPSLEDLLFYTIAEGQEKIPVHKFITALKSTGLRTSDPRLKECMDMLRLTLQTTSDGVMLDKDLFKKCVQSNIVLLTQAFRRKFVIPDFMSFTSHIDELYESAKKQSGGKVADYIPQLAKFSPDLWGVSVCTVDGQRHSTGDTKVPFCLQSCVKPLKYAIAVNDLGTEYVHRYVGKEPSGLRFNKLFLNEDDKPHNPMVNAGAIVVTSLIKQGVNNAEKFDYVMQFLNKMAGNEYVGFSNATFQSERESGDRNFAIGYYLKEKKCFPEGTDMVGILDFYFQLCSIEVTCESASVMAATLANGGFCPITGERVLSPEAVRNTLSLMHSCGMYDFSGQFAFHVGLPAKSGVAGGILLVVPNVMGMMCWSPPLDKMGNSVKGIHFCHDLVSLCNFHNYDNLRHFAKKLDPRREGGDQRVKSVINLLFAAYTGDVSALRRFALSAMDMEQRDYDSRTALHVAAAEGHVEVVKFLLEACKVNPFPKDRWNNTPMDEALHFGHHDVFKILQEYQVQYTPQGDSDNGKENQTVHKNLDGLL
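Compounds were pin-transferred onto hKGA, after which L-glutamine (1 mM solution) and a detection mix of glutamate oxidase, HRP and Amplex Red were added. Initial and 30 min RT fluorescence reads were collected.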
An asterisk follows results filed as active; ? = inconclusive; · = not tested or not shown; ! = a repeat was not active; [ ] = remark or other dose. The list is not random: actives were taken first. Their share in the collection is about 10%. Calls follow the shape of the dose curve; as a rule, active = well fitted curve in the direction sought with a large enough effect; inconclusive = small, poorly fitted or top-dose-only effect, or another doubt; inactive = no such curve, though single readings can be large; an effect the other way counts as inactive or inconclusive. Potency is read from the fitted curve at half-maximal effect.

SMILES	JMJD2A Tudor inh	HP1b binding inh	G9a block	BAZ2B block	GLS inhibitor
O=c1[nH]c(=O)n(Cc2ccc(F)cc2)c(O)c1C=NCc1cccnc1	-18%	10%	5%	-9%	13%
CN1CCN2c3ccc(N)cc3CC3(C(=O)NC(=O)NC3=O)C2C1 (centres undefined)	89µM*	-12%	18µM*	7.9µM*	1%
O=C(O)Cc1ccccc1	·	·	19%[59 µM]	·	-16%
CCN(CC)c1ccc(NC(=O)c2cccc(C)c2)cc1S(=O)(=O)Nc1ccccc1OC	?	?	3.5µM*	-37%	1%
CCC(=NCc1cc(OC)cc(OC)c1)c1c(O)[nH]c(=O)[nH]c1=O	4%	25%	·	-12%	1%
Cc1cc(C(=O)NP(=O)(N2CCOCC2)N2CCOCC2)c(C)n1C1CC1	-21%	18%	?	-5%	-3%
COc1cc2c(cc1OC)C(C1c3cc4c(cc3CCN1C)OCO4)OC2=O (centres undefined)	-10%	36%	·	?	10%
C[C@]12CCC3=C4CCC(=O)C=C4CC[C@H]3C1CC[C@@H]2O (some centres undefined)	-6%	25%	28%	5%	-6%
CCOC(C(=O)OCCC[N+](C)(CC)CC)(c1ccccc1)c1ccccc1	-4%	15%	-4%[59 µM]	-20%	-4%
CN(C)c1cccc2c(C#N)ccc(N(C)C)c12	?	?	45µM*	-19%	-13%
NNc1n[nH]c(=S)n1N	-10%	53%	25µM*	?	12%
O=C(N/N=C/c1c(O)n(-c2ccccc2)c(=S)[nH]c1=O)c1ccccc1	45µM*	32%	5%	45µM*	9%
CN(C)c1ccc(/C=C2/C(=O)NC(=O)N(CCc3ccc(F)cc3)C2=O)cc1	28µM*	0%	?	?	43%
Cc1ccc(N2C(=O)NC(=O)/C(=C/c3ccc(OC(=O)c4cccs4)cc3)C2=O)cc1	89µM*	43%	13µM*	8%	-15%
CC[N+](C)(CC)CCCOC(=O)C(O)(c1ccccc1)C1CCCCC1 (centres undefined)	40µM*	?	?	-28%	12%
C[C@]12CCC3[C@@H](CC[C@@H]4C[C@H](O)CC[C@]34C)[C@@H]1CCC2=O (some centres undefined)	-8%	41%	-1%[59 µM]	7%	-6%
NCCc1ccccn1	·	·	-2%[59 µM]	·	·
O=C1NC(=O)C(=Cc2cccc(OCCOc3ccccc3)c2)C(=O)N1	?	-5%	35µM*	15%	?
O=C(Nc1cccc2ncccc12)c1ccccc1Cl	-10%	2%	79µM*	?	2%
Cc1ccc(/C=C2/C(=O)NC(=O)N(CC3CCCO3)C2=O)s1 (centres undefined)	-9%	38%	13µM*	-24%	18%
COc1ccc(-c2noc(CN3C(=O)c4ccccc4C3=O)n2)cc1	-14%	23%	?	12%	-7%
CCn1cc(C(=O)O)c(=O)c2ccc(C)nc21	-17%	6%	8.9µM*!	79µM*	8%
Cc1c(O)ccc(C(=O)CN2CC(C)OC(C)C2)c1O (centres undefined)	-18%	12%[57 µM]	?	-17%	0%
Cn1nc(-c2ccccc2)nc2c(=O)n(C)c(=O)nc1-2	-6%[57.1 µM]	10%[57 µM]	·	·	·
Cc1cc(C=C2C(=O)NC(=S)NC2=O)c(C)n1C1CCCC1	-23%	25%	45µM*	79µM*	1%
SMILES	JMJD2A Tudor inh	HP1b binding inh	G9a block	BAZ2B block	GLS inhibitor
O=C1CC(c2cccnc2)=NN1c1ccccc1	-18%	15%	?	-33%	-16%
CN(C)c1ccc(P(=O)(Nc2ccc([N+](=O)[O-])cc2)N2CCOCC2)c(NC(=O)c2cccs2)c1 (centres undefined)	-27%	-9%	45µM*	?	12%
O=P(Oc1ccccc1)(Oc1ccccc1)C(O)c1ccc(Cl)cc1 (centres undefined)	-4%	44%	-9%[2.33 µM]	0%	24%
COc1ccc(N2C(=O)CC(=O)NC2=O)cc1	-5%	30%	-42%[59 µM]	-27%	-9%
S=C1Nc2ccccc2Sc2ccccc21	-16%	?	10µM*	?	-1%
CNC[C@H](O)c1ccc(O)c(OC)c1	·	·	-9%[21.5 µM]	·	·
O=P(O)(O)C12CC3CC(CC(C3)C1)C2	-16%	32%	?	-4%	-13%
Cc1ccccc1NP(=O)(Oc1ccccc1F)Oc1ccccc1F	-3%	31%	44%[59 µM]	9%	20%
O=C1NC(=O)C(=Cc2cc(Cl)ccc2OCc2ccc(C(=O)O)cc2)C(=O)N1	-12%	11%	32µM*	3%	2%
C=CCn1c(O)c(/C=N/NC(=O)c2ccncc2)c(=O)[nH]c1=O	-23%	42%	1%	79µM*	4%
COC(=O)C(O)(c1ccc(N(C)C(=O)c2cccs2)cc1)C(F)(F)F (centres undefined)	22µM*	-1%	-7%	-8%	?
CCOC(=O)c1ccc(N2C(=O)CC(N3CCC(O)(c4ccc(Br)cc4)CC3)C2=O)cc1 (centres undefined)	-4%	48%	50µM*	28%	5%
COc1ccc(-n2nnnc2C(CCSC)N2CCC3(CC2)C(=O)NCN3c2ccccc2)cc1 (centres undefined)	·	·	·	·	8%
COc1ccc(CCn2c(O)c(C=Nc3ccc(F)cc3)c(=O)[nH]c2=O)cc1OC	-24%	20%	·	-3%	-3%
CN1C(=O)NC(=O)/C(=C\C=C\c2ccccc2[N+](=O)[O-])C1=O	?	?	7.9µM*	?	2%
CCOP(=O)(c1ccccc1)c1nc(-c2ccc(F)cc2)oc1N1CCCCC1 (centres undefined)	?	-12%	4%[59 µM]	?	-2%
O=C(COc1ccc(Br)cc1)N1CCN(C2CCCC2)CC1	-8%	29%	3%[59 µM]	2%	16%
COc1cc(/C=C2/C(=O)N(c3ccccc3)N=C2C)ccc1OS(=O)(=O)c1ccccc1	·	·	35µM*	28µM*	·
CCCCCCN=C(C)c1c(O)n(Cc2ccccc2)c(=O)[nH]c1=O	26%	27%	-9%	12%	-1%
CCCCC(=O)N/N=C/c1c(O)n(Cc2ccc(F)cc2)c(=O)[nH]c1=O	-30%	26%	-12%	?	-19%
COc1ccc(/C=C/C2=CCN(C)CC2)cc1	-18%	28%	79µM*	-21%	18%
O=c1cccc2n1CC1CC2CN(c2ncnc3c2cnn3-c2ccc(Cl)cc2)C1 (centres undefined)	-13%	23%	?	-1%	7%
CCC(C)/C=C(C)/C=C/C1=CC2=C(Cl)C(=O)C(C)(OC(C)=O)C(=O)C2=CO1 (centres undefined)	35µM*	?	-45%[12.7 µM]	25µM*	-6%
O=C(Cc1ccccc1)NC(Oc1ccccc1Cl)C(Cl)(Cl)Cl (centres undefined)	0%	47%	2%[59 µM]	5%	7%

Source: PubChem
